Laboratory results taken from PubChem BioAssay AID651871 (Sanford-Burnham Center for Chemical Genomics, 2012).
Values joined by “and” are separate entries in the source; they are usually repeats but may differ in a detail not shown here. Equal entries are not always repeated.

Test system: H9c2
Test: cardiomyocyte survival under oxidative or metabolic stress – cell-based, panel, H9c2 and HL-1, ATP luminescence, set 2, SAR follow-up (AID 651871);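 note: cells exposed to stressor for 2 h before ATP readout; reference of the scale not given here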
Settings: H9c2/HL-1 cardiomyocytes, 2-deoxyglucose stress, with 2-deoxyglucose; run 9, at 79 µM (top of the series)

| Structure (SMILES) | activity (protection/inhibition) |
| --- | --- |
| COc1ccc2c(c1OC)C(=O)N1c3ccccc3C(=O)N(Cc3cccc(Cl)c3Cl)C21 (stereo not drawn) | 81.1% and 78.3% and -1.59% |
| CCOC(=O)c1cccc(NC(=O)CNC(=O)c2cc(-c3cc(OC)c(OC)c(OC)c3)nc3ccccc23)c1 | 90.9% |
| COc1ccc2nc(-c3cc(OC)c(OC)c(OC)c3)cc(C(=O)NCC(=O)Nc3ccc(C(C)=O)cc3)c2c1 | 84.5% |
